Measured values: PubChem BioAssay (NCI)
“And” between values parts separate entries of the source, which are not always exact repeats. Equal values may be shown once. This is part of a sample that, as a whole, favours compounds with a hit. Of some 83,000 tested, about 20% had one in any assay.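 Plates (96-well) were seeded with cells, treated with compound at one concentration, and incubated for 48 hours before percent growth was determined.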 The source made the active and inactive calls. The calls were made as follows: active = growth percent below 10; inactive = the rest.

Each compound was assayed on MDA-MB-468 breast (assay: NCI-60 one-dose screen, 48 h (100 = growth as untreated, 0 = no growth, -100 = all killed)). Conditions: 10 µM unless noted.
For `OC1COC(OCc2ccccc2)C(O)C1O` (stereo not given), the growth was 94.8% (inactive). In the case of `C=CC(=O)Nc1cccc(Nc2nc(Nc3ccc(N4CCN(C(C)=O)CC4)cc3OC)ncc2C(F)(F)F)c1`, the growth is reported as -48.8% (active). In the case of `CCOc1ccc(C(=O)Cc2ccccc2)cc1`, the growth is reported as 90.2% (inactive) and 96% (inactive). With `COc1ccc(-c2cc(-c3ccc(N(C)C)cc3)n3c(n2)nc2ccccc23)cc1` the growth was 50.8% (inactive). In the case of `COC1C(O)CC(OC2CC(OC3CC(O[C@@H]4C(=O)c5c(cc6cc(OC7CC(OC8CC(O)C(O)C(C)O8)C(O)C(C)O7)c(C)c(O)c6c5O)CC4[C@H](OC)C(=O)O)OC(C)C3O)OC(C)C2O)OC1C` (stereo not given in full), the growth is reported as 15.8% (inactive). In the case of `COc1cc(C2C=C(C)N=C3SC=C(C)N32)cc(OC)c1OC` (stereo not given), the growth is reported as -74.2% (active). In the case of `CN1CCN(CCCOc2ccc3ncnc(Nc4ccc(Oc5cccc(C(F)(F)F)c5)c(Cl)c4)c3c2)CC1`, the growth is reported as -24.2% (active). With `COc1cccc(/C=C2\SC(N3CCN(c4ccccn4)CC3)=NC2=O)c1` the growth was 101% (inactive). With `FC(F)(F)c1cccc([Si](F)(c2cccc(C(F)(F)F)c2)c2cccc(C(F)(F)F)c2)c1` the growth was 54.4% (inactive). In the case of `COc1cc([N+](=O)[O-])c2ncccc2c1O`, the growth is reported as 95.1% (inactive). With `N/C(=N\OC(=O)c1ccccc1)C(Cc1ccccc1)C(=O)NOC(=O)c1ccccc1` (stereo not given) the growth was 66.1% (inactive). `C=CC(=O)N1CCN(c2ccc3cccc(NC(=O)c4cnc(C)cn4)c3n2)CC1` was tested, and the growth was 1.58% (active). For `O=c1nc(NO)[nH]c(=O)n1Cc1ccccc1`, the growth was 107% (inactive). With `N#Cc1nnn(-c2ccc(S(N)(=O)=O)cc2)c1NC(=O)CCl` the growth was 98.7% (inactive). In the case of `COC(=O)C1C(O)C(C)C(O)C(C)C=C(C)C2=C3C(=C(C)C(=O)c4c(O)c(c(C)c(OC(C)=O)c43)NC(=O)C(C)=C/C=C\C(C)C(O)C(C)C1O)OCO2` (stereo not given), the growth is reported as 106% (inactive). With `COc1cc([C@H]2OC[C@H]3[C@@H]2CO[C@@H]3c2ccc(O)c(OC)c2)ccc1O` the growth was 100% (inactive). In the case of `CC(C)(CCN=C(N)Nc1ccccn1)c1ccc(C(F)(F)F)cc1`, the growth is reported as 3.96% (active). `O=C1/C(=C/c2cccc(O)c2)COc2ccc(O)cc21` was tested, and the growth was 52.8% (inactive). `O=C(/C=C/c1ccccc1Cl)c1cccc(OCCCCOc2cccc(C(=O)/C=C/c3ccccc3Cl)c2)c1` was tested, and the growth was 110% (inactive). `C/C(=N/O)c1ccc(F)cc1` was tested, and the growth was 75% (inactive). `COc1ccc(-c2cnc(-c3ccc(Cl)cc3)[nH]2)cc1OC` was tested, and the growth was 84.7% (inactive). For `CCCCCN1C=C/C(=C\C(=O)n2ccc3ccccc32)c2ccccc21`, the growth was 73% (inactive). In the case of `O=C(NCCNc1nccc(-c2c(-c3cccc(O)c3)nc3sccn23)n1)Nc1cccc(C(F)(F)F)c1`, the growth is reported as -40.6% (active). With `COc1ccc(-c2nn(-c3cccc(Cl)c3)cc2-c2cc(-c3ccc(Br)cc3)[nH]c(=O)c2C#N)cc1` the growth was 75.1% (inactive). For `Nc1ccc2c(O)cc(S(=O)(=O)O)cc2c1`, the growth was 110% (inactive). For `CSc1nc(=O)n(Cc2ccc(Cl)cc2)c(=O)[nH]1`, the growth was 121% (inactive). For `CCOC(=O)c1ccc(NC(=O)CSC(N)=O)cc1`, the growth was 108% (inactive). With `COc1ccc(Oc2ccc(C3CC(c4cc(OC)c(OC)c(OC)c4)=NN3C(C)=O)cc2)cc1` (stereo not given) the growth was 4.96% (active). With `OC(c1cccc(C(F)(F)F)c1)c1cnccc1NC1CCCCC1` (stereo not given) the growth was 33% (inactive). For `CCCCCCCCCCCCSC1=C(Cl)C(=O)C(OC)=C(OC)C1=O`, the growth was 20.9% (inactive). With `Cc1[nH]nc2c(=S)[nH]c(=O)[nH]c12` the growth was 101% (inactive). For `O=C1c2cc3c(cc2-c2c1c1ccc(F)cc1c(=O)n2CCCN1CCOCC1)OCO3`, the growth was 18.5% (inactive). With `Fc1ccc(-c2nc(-c3ccc(-c4nc5ccc(F)cc5[nH]4)cc3)no2)cc1` the growth was 56.2% (inactive). In the case of `CC(=O)/C=C/c1cc2cc(Cl)ccc2[nH]c1=O`, the growth is reported as 82.9% (inactive). In the case of `CN1CCN(CCCOc2ccc3ncnc(Nc4ccc(OCc5cccc(F)c5)c(Cl)c4)c3c2)CC1`, the growth is reported as -63.1% (active). For `COc1cc(NC(=O)CCl)ccc(=O)c1`, the growth was 75.6% (inactive). In the case of `C=C(c1ccc(N(C)C)cc1)c1ccc(N(C)C)cc1`, the growth is reported as -30.9% (active). With `Cc1ccc(-c2nc(N3CCN(C(=O)Nc4ccc(Cl)c(C(F)(F)F)c4)CC3)c3ccccc3n2)cc1` the growth was 77.2% (inactive). `O=C(/C=C/C=C/c1ccccc1)c1ccco1` was tested, and the growth was 29.3% (inactive). With `CCOC(=O)c1c(Nc2ccccc2)nn2c(-c3ccc(OC)cc3)ccnc12` the growth was 91.1% (inactive).
